Reference: PubChem BioAssay (Tox21)
Where “and” joins values, the source holds several entries; their conditions need not be identical. Equal values may be shown once. Results filed as inconclusive are left out. Where a call stands in place of a potency, no number is given. Some compounds were tested as several samples or in several runs, with calls that do not always agree. Calls of active or inactive are those of the source. Unless noted, the call rests on the fitted dose curve; in most records, active means well fitted curve in the direction sought with a large enough effect in the repeat runs; inconclusive means weak or mixed curves; inactive means no such curve, though single readings can be large; an effect the other way counts as inactive or inconclusive.

What was measured:
[1] = qHTS assay to identify small molecule antagonists of the glucocorticoid receptor (GR) signaling pathway - cell viability counter screen (AID 720693); further: nearly all actives have a fitted effect of over 55% in size
[2] = qHTS assay for identifying genotoxic compounds that show differential cytotoxicity against isogenic chicken DT40 cell lines with known DNA damage response pathways - wild type cell line (AID 743012); further: nearly all actives have a fitted effect of over 60% in size; further: potency means the concentration at half of the fitted maximal effect
Procedure, shortened: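 First, wild type DT40 cells were plated at 300 per well and equilibrated about 0.5 h at 37 C/5% CO2. Next, compounds in DMSO were added and exposure lasted 40 h. Finally, CellTiter-Glo was added for 30 min at room temperature and luminescence recorded.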

[3] = qHTS assay for identifying genotoxic compounds that show differential cytotoxicity against isogenic chicken DT40 cell lines with known DNA damage response pathways - Rev3 mutant cell line (AID 743014); further: nearly all actives have a fitted effect of over 55% in size; further: potency means the concentration at half of the fitted maximal effect
[4] = qHTS assay for identifying genotoxic compounds that show differential cytotoxicity against isogenic chicken DT40 cell lines with known DNA damage response pathways - Rad54/Ku70 mutant cell line (AID 743015); further: nearly all actives have a fitted effect of over 60% in size; further: potency means the concentration at half of the fitted maximal effect
[5] = qHTS assay to identify small molecule antagonists of the androgen receptor (AR) signaling pathway - cell viability counter screen (AID 743033; further: nearly all actives have a fitted effect of over 45% in size)
[6] = qHTS assay to identify small molecule antagonists of the androgen receptor (AR) signaling pathway using the MDA cell line - cell viability counter screen (AID 743041; further: nearly all actives have a fitted effect of over 45% in size; further: potency means the concentration at half of the fitted maximal effect)
Procedure, shortened: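 R1881-driven MDA-kb2 AR-luc cells, 3,000/well, were dosed with library compounds for 16 h; cell health came from CellTiter-Fluor fluorescence in the reporter wells.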

[7] = qHTS assay to identify small molecule antagonists of the thyroid receptor (TR) signaling pathway - cell viability counter screen (AID 743064); further: nearly all actives have a fitted effect of over 50% in size
Procedure, shortened: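 GH3.TRE-Luc rat pituitary cells dosed after 4 hr plating, co-stimulated with T3 at 1 nM final, incubated 23.5 h at 37 C. Viability measured in the same wells by CellTiter-Fluor fluorescence after 30 min further at 37 C.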

[8] = target: Androgen receptor (Homo sapiens) (UniProt P10275); assay: qHTS assay to identify small molecule agonists of the androgen receptor (AR) signaling pathway using the MDA cell line (AID 743040; further: nearly all actives have a fitted effect of over 20% in size; further: potency means the concentration at half of the fitted maximal effect)
Procedure, shortened: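 After a 5 h incubation at 37C and 0% CO2, MDA-kb2 reporter cells were dosed with compounds in DMSO and kept 16 h under the same conditions. Luciferase activity was then read as luminescence with ONE-Glo.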

[9] = target: Androgen receptor (Homo sapiens) (UniProt P10275); assay: qHTS assay to identify small molecule antagonists of the androgen receptor (AR) signaling pathway using the MDA cell line (AID 743042; further: nearly all actives have a fitted effect of over 55% in size)
Procedure, shortened: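 Antagonist mode: compounds plus R1881 agonist added to MDA-kb2 AR-luc cells, incubated 16 h at 37C. Luciferase reporter luminescence quantified, with multiplexed CellTiter-Fluor readout for cell viability.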

[10] = target: Androgen receptor (Homo sapiens) (UniProt P10275); assay: qHTS assay to identify small molecule antagonists of the androgen receptor (AR) signaling pathway (AID 743035; active means well fitted inhibition curve with a large enough effect in the signal ratio in the repeat runs, not every such curve was filed as active; the % refers to the signal ratio)
Procedure, shortened: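 Beta-lactamase FRET read (2 h RT incubation with LiveBLAzer B/G) following 16 h of compound plus R1881 treatment of AR-UAS-bla HEK293 cells, which had been pre-incubated 4 h at 37C.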

Androgen receptor (Homo sapiens), sequence (P10275 whole entry, looked up): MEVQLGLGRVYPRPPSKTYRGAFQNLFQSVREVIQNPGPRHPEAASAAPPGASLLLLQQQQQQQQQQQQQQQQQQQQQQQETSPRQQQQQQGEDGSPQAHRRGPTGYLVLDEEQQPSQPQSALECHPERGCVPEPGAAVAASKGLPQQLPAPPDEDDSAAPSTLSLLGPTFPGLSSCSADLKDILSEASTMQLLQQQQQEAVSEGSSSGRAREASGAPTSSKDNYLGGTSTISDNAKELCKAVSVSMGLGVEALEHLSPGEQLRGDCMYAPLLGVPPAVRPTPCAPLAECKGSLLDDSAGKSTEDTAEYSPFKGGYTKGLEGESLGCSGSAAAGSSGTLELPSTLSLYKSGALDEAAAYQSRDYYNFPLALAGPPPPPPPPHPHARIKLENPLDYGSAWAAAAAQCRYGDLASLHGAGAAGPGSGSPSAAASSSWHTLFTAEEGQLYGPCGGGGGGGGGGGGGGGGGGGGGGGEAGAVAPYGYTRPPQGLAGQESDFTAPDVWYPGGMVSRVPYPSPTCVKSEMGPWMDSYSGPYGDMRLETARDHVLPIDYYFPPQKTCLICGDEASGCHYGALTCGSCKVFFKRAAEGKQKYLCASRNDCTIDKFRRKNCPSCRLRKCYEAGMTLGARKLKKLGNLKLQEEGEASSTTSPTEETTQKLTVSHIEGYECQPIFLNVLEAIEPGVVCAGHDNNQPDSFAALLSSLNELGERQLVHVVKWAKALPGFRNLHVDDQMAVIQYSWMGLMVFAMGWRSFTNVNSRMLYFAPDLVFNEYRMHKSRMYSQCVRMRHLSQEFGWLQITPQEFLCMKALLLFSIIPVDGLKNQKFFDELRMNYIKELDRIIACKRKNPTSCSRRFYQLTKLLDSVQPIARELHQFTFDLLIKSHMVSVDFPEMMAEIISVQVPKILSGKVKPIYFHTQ

SMILES | outcome [1] | Potency [2] | Potency [3] | Potency [4] | outcome [5] | Potency [6] | Potency [7] | Potency [8] | outcome [9] | outcome [10]
O=C(O)c1ccccc1C(=O)O | inactive | inactive | inactive | inactive | inactive | inactive | inactive | – | – | –
C=Cc1ccc(C)cc1 | inactive | inactive | inactive | inactive | inactive | inactive | – | – | – | –
CC(=O)c1ccc(O)cc1 | inactive | inactive | inactive | inactive | inactive | inactive | – | – | – | –
Cc1ccc(C(C)C)c(O)c1 | inactive | inactive and 48.6 µM (active) | inactive and 17.2 µM (active) | inactive and 61.1 µM (active) | inactive | inactive | – | – | – | –
NCCNCCN | inactive | inactive | inactive and 68.6 µM (active) | inactive | inactive | inactive | inactive | – | – | –
O=S(=O)(O)c1ccccc1 | inactive | inactive | inactive | inactive | inactive | inactive | inactive | – | – | –
OCc1cccc(Oc2ccccc2)c1 | inactive | inactive | inactive | inactive | inactive | inactive | inactive | inactive | inactive | –
CCOC(=O)c1ccc(N)cc1 | inactive | inactive | inactive | 7.17 µM (active) and inactive | inactive | inactive | inactive | – | – | –
CCCOC(=O)c1ccccc1 | inactive | inactive | inactive | inactive | inactive | inactive | – | – | – | –
O=C(O)c1cc2ccccc2cc1O | inactive | inactive | inactive | inactive | inactive | inactive | – | inactive | inactive | –
C=C(C)CNCC | inactive | inactive | inactive | inactive | inactive | inactive | – | – | – | –
CC1(C)CC(N)CC(C)(CN)C1 (configuration not stated) | inactive | inactive | inactive and 54.5 µM (active) | inactive | inactive | inactive | – | – | – | –
COCCCN | inactive | inactive | inactive | inactive | inactive | inactive | – | – | – | –
CCNc1ccccc1 | inactive | inactive | inactive | inactive | inactive | inactive | inactive | inactive | inactive | inactive
CCCCCCCCCCO | inactive | inactive | inactive | inactive | inactive | inactive | inactive | – | – | –
Cc1ccc([N+](=O)[O-])cc1S(=O)(=O)O | inactive | inactive | inactive | inactive | inactive | inactive | – | inactive | inactive | inactive
CCCCOC(=O)c1ccc(N)cc1 | inactive | inactive and 13.5 µM (active) | 9.44 µM (active) and 13.5 µM (active) | 7.5 µM (active) and 7.59 µM (active) | inactive | inactive | inactive | – | – | –
C=CC(C)CCCC(C)(C)O (configuration not stated) | inactive | inactive | inactive and 61.1 µM (active) | inactive | inactive | inactive | inactive | – | – | –
O=C(O)c1ccc(C(=O)O)c(C(=O)O)c1 | inactive | inactive | inactive | inactive | inactive | inactive | – | inactive | inactive | inactive
Nc1nc(N)nc(-c2ccccc2)n1 | inactive | inactive | inactive | inactive | inactive | inactive | inactive | – | – | –
CC(C)(C#N)c1cc(Cn2cncn2)cc(C(C)(C)C#N)c1 | inactive | inactive | inactive | inactive | inactive | inactive | – | – | – | –
CCCCCCCCCCN | inactive | inactive | inactive | inactive | inactive | inactive | – | – | – | –
COc1ccccc1OCC(O)CO (configuration not stated) | inactive | inactive | inactive | inactive | inactive | inactive | inactive | inactive | inactive | inactive
Brc1ccc(Br)c(Br)c1 | inactive | inactive | inactive | inactive | inactive | inactive | – | – | – | –
NC(=S)NNC(N)=S | inactive | inactive | inactive | inactive | inactive | inactive | – | – | – | –
CC(=O)CC(C)(C)O | inactive | inactive | inactive | inactive | inactive | inactive | inactive | inactive | inactive | inactive

SMILES | outcome [1] | Potency [2] | Potency [3] | Potency [4] | outcome [5] | Potency [6] | Potency [7] | Potency [8] | outcome [9] | outcome [10]
COc1ccc(N)c(C)c1 | inactive | inactive | inactive | inactive | inactive | inactive | – | – | – | –
C=CCCCCCCCCC(=O)O | inactive | inactive | inactive | inactive | inactive | inactive | inactive | – | – | –
CC1(C)NC(=O)NC1=O | inactive | inactive | inactive | inactive | inactive | inactive | – | – | – | –
COC(=O)CCCC(=O)OC | inactive | inactive | inactive | inactive | inactive | inactive | inactive | – | – | –
CC(=O)OC1CC(C)OC(C)O1 (configuration not stated) | inactive | inactive | inactive | inactive | inactive | inactive | inactive | – | – | –
C=C(C)C(=O)OCC(C)C | inactive | inactive | inactive | inactive | inactive | inactive | – | – | – | –
CC(C)OC(=O)COc1ccc(Cl)cc1Cl | inactive | inactive | inactive | inactive | inactive | inactive | – | – | – | –
O=C(O)CCCCCCCCC(=O)O | inactive | inactive | inactive | inactive | inactive | inactive | – | – | – | –
CN/C(=C\[N+](=O)[O-])NCCSCc1csc(CN(C)C)n1 | inactive | inactive | inactive | inactive | inactive | inactive | – | inactive | inactive | inactive
CC(C)CC(C)O (configuration not stated) | inactive | inactive | inactive and 61.1 µM (active) | inactive | inactive | inactive | inactive | – | – | –
NCCCCCCN | inactive | inactive | inactive | inactive | inactive | inactive | – | – | – | –
O=C(O)Cn1c(=O)n(Cc2ccc(Br)cc2F)c(=O)c2ccc(Cl)cc21 | inactive | – | inactive | inactive | inactive | inactive | – | inactive | inactive | –
O=C1C(c2[nH]c3ccccc3c2O)=Nc2ccccc21 | inactive | inactive | – | inactive | inactive | inactive | inactive | – | – | –
O=S(=O)(O)c1ccc(N=Nc2c(O)ccc3cc(S(=O)(=O)O)ccc23)cc1 | inactive | inactive | – | inactive | inactive | 30.8 µM (active) and 27.3 µM (active) | – | – | – | –
COc1ccc(CCC(C)=O)cc1 | inactive | inactive | – | inactive | inactive | – | – | – | – | –
CC(O)CC(C)(C)O (configuration not stated) | inactive | inactive | – | inactive | inactive | inactive | inactive | – | – | –
CN(C)c1ccc(Cc2ccc(N(C)C)cc2)cc1 | inactive | 27.3 µM (active) | – | 61.4 µM (active) and 24.3 µM (active) | inactive | inactive | – | – | – | –
CCO[Si](CCC#N)(OCC)OCC | inactive | inactive | – | inactive | inactive | inactive | – | – | – | –
COc1ccc([N+](=O)[O-])cc1N | inactive | inactive | – | inactive and 54.5 µM (active) | inactive | inactive | – | – | – | –
CC(=O)CCC=C(C)C | inactive | inactive | – | inactive | inactive | inactive | inactive | – | – | –
c1ccc(Oc2ccccc2)cc1 | inactive | inactive | – | inactive | inactive | inactive | inactive | – | – | –
CN(C)CCOC(=O)COc1ccc(Cl)cc1 | inactive | inactive | – | inactive | inactive | inactive | inactive | – | – | –
CCCCCC(=O)O | inactive | – | inactive | inactive | inactive | inactive | inactive | inactive | inactive | inactive
C[Si]1(C)O[Si](C)(C)O[Si](C)(C)O[Si](C)(C)O1 | inactive | inactive | – | inactive | inactive | inactive | – | – | – | –
CC1(C)S[C@@H]2[C@H](NC(=O)COc3ccccc3)C(=O)N2[C@H]1C(=O)O | inactive | inactive | – | inactive | inactive | inactive | – | – | – | –
C[C@]12CCC(=O)C=C1CC[C@@H]1[C@@H]2[C@@H](O)C[C@@]2(C)[C@H]1CC[C@]2(O)C(=O)CO | inactive | inactive | – | inactive | – | inactive | – | 119 nM (active) and 69.3 nM (active) | inactive | inactive
